The text below walks through data of PubChem BioAssay (NCATS).

Where “and” joins values, the source holds several entries; their conditions need not be identical. Identical values can stand only once. Inconclusive results are not listed. Calls of active or inactive are those of the source. Unless noted, calls come from the whole dose curve; as a rule, active = well fitted curve in the direction sought with a large enough effect; inconclusive = small, poorly fitted or top-dose-only effect, or another doubt; inactive = no such curve, though single readings can be large; an effect the other way counts as inactive or inconclusive.
Potency is the fitted concentration of half-maximal effect.

Sequence of Cytochrome P450 2C9 (Homo sapiens) (P11712 whole entry, looked up): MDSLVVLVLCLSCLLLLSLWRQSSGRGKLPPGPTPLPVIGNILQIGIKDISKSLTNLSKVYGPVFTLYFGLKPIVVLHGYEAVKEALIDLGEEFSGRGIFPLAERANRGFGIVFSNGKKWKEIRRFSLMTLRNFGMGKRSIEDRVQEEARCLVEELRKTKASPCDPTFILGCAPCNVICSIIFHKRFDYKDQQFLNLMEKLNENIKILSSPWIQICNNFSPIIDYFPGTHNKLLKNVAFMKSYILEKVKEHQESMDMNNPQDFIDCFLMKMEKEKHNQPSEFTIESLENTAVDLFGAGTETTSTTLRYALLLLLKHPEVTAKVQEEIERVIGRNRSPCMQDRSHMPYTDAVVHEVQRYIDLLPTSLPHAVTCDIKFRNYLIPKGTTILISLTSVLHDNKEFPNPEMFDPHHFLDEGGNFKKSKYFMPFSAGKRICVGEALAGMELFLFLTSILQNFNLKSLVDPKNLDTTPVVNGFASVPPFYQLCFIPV

In one experiment the target is Cytochrome P450 2C9 (Homo sapiens) (UniProt P11712). Put plainly: Cytochrome P450 family 2 subfamily C member 9 (CYP2C9) small molecule antagonists: luciferase biochemical (cell-free) qHTS assay (AID 1645842; active = well fitted curve in the direction sought with a large enough effect in the repeat runs; an effect the other way counts as inactive or inconclusive; note: nearly all actives have a fitted effect of over 55% in size). The settings on record: P450-Glo CYP2C9 enzyme assay, luciferin luminescence; series mostly up to 57.4 µM. In outline:
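P450-Glo CYP2C9 system: proluciferin substrate with enzyme in mix containing 0.4% BSA, 10 min at room temperature, then NADPH regeneration solution added and incubated 1 h at 37C. Detection reagent stopped reaction; luminescence read after 20 min as RLU.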
In the case of `Nc1nc(NCC2CCC(CNS(=O)(=O)c3cccc4ccccc34)CC2)nc2ccccc12` (stereo not drawn), the Potency was 4.77 µM (active).

In the case of `Cc1nnsc1C(=O)Nc1ccc(-n2nc(C(F)(F)F)cc2C(F)(F)F)cc1`, the Potency is 15.1 µM (active).

As to `Cc1cc(C)c(NC(=O)N(Cc2ccc3c(c2)Cc2ccccc2-3)C2CCCCCC2)c(C)c1`, the Potency is 6.01 µM (active).

Consider `Fc1ccccc1CNCc1ccc(-c2ccnc3[nH]ccc23)cc1`, for which the Potency entry is “inactive”.

On to `CN(Cc1ccc(C(=O)O)cc1)c1ccc(OCc2c(-c3c(Cl)cccc3Cl)noc2C2CC2)nc1C(F)(F)F`, for which the Potency is 10.7 µM (active).

With `CS(=O)(=O)c1ccc(-c2cn3ccccc3n2)cc1`, the Potency is 13.8 µM (active).

As to `CCCCOc1ccc(-c2cncc(C(=O)NCc3cccnc3N3CCOCC3)c2)cc1Cl`, the Potency is 3.01 µM (active).

For the molecule `C=CC(=O)N1CCN(C(=O)c2cc(-c3cc(Cl)ccc3Cl)c(Cl)cc2OC)CC1`, the Potency entry is “inactive”.

For the molecule `C[C@@H](O[C@H]1OCCN(Cc2n[nH]nc2CN(C)C)[C@H]1c1ccc(F)cc1)c1cc(C(F)(F)F)cc(C(F)(F)F)c1`, the Potency was 15.1 µM (active).

As to `CCCCc1nc(C)c(CC(=S)N(C)C)c(=O)n1Cc1ccc(-c2ccccc2-c2nn[nH]n2)cc1`, the Potency was 9.52 µM (active).

Take `COc1cc(N2CCN(C(C)=O)CC2)ccc1Nc1ncc(Cl)c(Nc2ccc(N3CCN(C(C)=O)CC3)cc2OC)n1`: the Potency is 5.35 µM (active).

`CN(CC(=O)N(Cc1ccc(C2CCCCC2)cc1)c1ccc(C(=O)O)cc1)S(=O)(=O)c1c(F)c(F)c(F)c(F)c1F`: the Potency is 16.9 µM (active).

For a further experiment, the target named is N-terminal Xaa-Pro-Lys N-methyltransferase 1 (Homo sapiens) (UniProt Q9BV86). Put plainly: Confirmatory qHTS for Inhibitors of N-terminal methyltransferase 1 (NTMT1): MTaseGlo Assay (AID 1645874). Note: nearly all actives have a fitted effect of over 65% in size. To be noted: NTMT1 enzyme, MTase-Glo SAH luminescence; series mostly up to 100 µM. In outline: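 MTase-Glo luminescence measured SAH formed by 125 nM NTMT1 from 100 uM SAM and 1 uM SPKRIA peptide over 30 min at room temperature, following 15 min compound preincubation. Percent inhibition against no-enzyme and DMSO controls gave 4-parameter Hill fits.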
Sequence of N-terminal Xaa-Pro-Lys N-methyltransferase 1 (Homo sapiens) (Q9BV86 whole entry, looked up): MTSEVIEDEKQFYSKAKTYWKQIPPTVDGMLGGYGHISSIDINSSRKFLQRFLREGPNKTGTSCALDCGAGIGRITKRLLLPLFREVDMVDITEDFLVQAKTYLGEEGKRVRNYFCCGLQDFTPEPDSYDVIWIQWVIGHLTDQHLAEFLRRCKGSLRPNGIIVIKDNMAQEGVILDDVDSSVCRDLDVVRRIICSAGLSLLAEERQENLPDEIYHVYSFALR
For `Fc1ccccc1CNCc1ccc(-c2ccnc3[nH]ccc23)cc1`, the Potency result is “inactive”.

Take `CS(=O)(=O)c1ccc(-c2cn3ccccc3n2)cc1`: the Potency was 9.55 µM (active).

`COc1cc(N2CCN(C(C)=O)CC2)ccc1Nc1ncc(Cl)c(Nc2ccc(N3CCN(C(C)=O)CC3)cc2OC)n1`: the Potency is 49.4 µM (active).

Take `Cc1cc(CS(=O)(=O)c2ccccc2)cc(OCc2ccc(CN3CCC[C@@H]3CO)cc2)c1`: the Potency result is “inactive”.

System in another experiment: not listed separately
Description: Primary qHTS for inhibitors of nuclear receptor binding SET domain protein 2 (NSD2) in an isogenic RCH-ACV NSD2 p.E1099K mutant (9B) (AID 1645876). Note: nearly all actives have a fitted effect of over 70% in size. To be noted: RCH-ACV (leukaemia line) NSD2 E1099K (9B) viability, CellTiter-Glo, 72 h; series mostly up to 44.9 µM.
As for `CN[C@@H]1[C@@H](O)[C@@H](O[C@@H]2[C@@H](O)[C@H](O[C@H]3O[C@@H]([C@@H](C)NC)CC[C@H]3N)[C@@H](N)C[C@H]2N)OC[C@]1(C)O`, the Potency result is “inactive”.

Consider `C[N+]1(C)[C@@H]2CC[C@H]1CC(OC(=O)C(O)c1ccccc1)C2` (stereo partly drawn), for which the Potency entry was “inactive”.

`O=C(c1ccc(F)c(F)c1Nc1ccc(I)cc1F)N1CC(O)([C@@H]2CCCCN2)C1`: the Potency was 14.8 µM (active).

As to `CCNC(=O)[C@@H]1CCCN1C(=O)[C@H](CCCN=C(N)N)NC(=O)[C@H](CC(C)C)NC(=O)[C@@H](CC(C)C)NC(=O)[C@H](Cc1ccc(O)cc1)NC(=O)[C@H](CO)NC(=O)[C@H](Cc1c[nH]c2ccccc12)NC(=O)[C@H](Cc1cnc[nH]1)NC(=O)[C@@H]1CCC(=O)N1`, the Potency entry is “inactive”.

`CC1(CO)CCCC2(C)C1C(OC(=O)c1ccccc1)C=C1C(=O)OCC12O` (stereo not drawn): the Potency was 2.84 µM (active).

With `Cn1c(NC[C@@H](N)Cc2ccccc2)nc(-c2ccncc2)c(-c2ccc3ccccc3c2)c1=O`, the Potency was 18.6 µM (active).

Regarding `CCCCC(=O)N(Cc1ccc(-c2ccccc2-c2nn[nH]n2)cc1)C(C(=O)O)C(C)C` (stereo not drawn), the Potency entry is “inactive”.

Take `Nc1nc(NCC2CCC(CNS(=O)(=O)c3cccc4ccccc34)CC2)nc2ccccc12` (stereo not drawn): the Potency was 4.09 µM (active).

On to `COc1ccc(NS(=O)(=O)c2sc3ccc(Cl)cc3c2C)cc1N1CCNCC1`, for which the Potency is 20.5 µM (active).

Consider `CCCCc1nc(Cl)c(CO)n1Cc1ccc(-c2ccccc2-c2nnn[nH]2)cc1`, for which the Potency entry was “inactive”.

As for `CCC(=O)c1cc(-c2ccc(Cl)cc2)n(-c2ccc(S(N)(=O)=O)cc2)c1C`, the Potency is 23 µM (active).

For `Cc1cc(N=Nc2ccc(S(=O)(=O)Nc3ccccn3)cc2)c(N)cc1O`, the Potency is 8.17 µM (active).

In the case of `Cc1nnsc1C(=O)Nc1ccc(-n2nc(C(F)(F)F)cc2C(F)(F)F)cc1`, the Potency was 20.5 µM (active).

For the molecule `Cc1cc(C)c(NC(=O)N(Cc2ccc3c(c2)Cc2ccccc2-3)C2CCCCCC2)c(C)c1`, the Potency result was “inactive”.

Regarding `Fc1ccccc1CNCc1ccc(-c2ccnc3[nH]ccc23)cc1`, the Potency was 16.3 µM (active).

With `Cc1nc(C)c2c(n1)N(Cc1ccc(-c3ccccc3-c3nn[nH]n3)cc1)C(=O)CC2`, the Potency result is “inactive”.

On to `N#C[C@@H]1C[C@@H]2C[C@@H]2N1C(=O)[C@@H](N)C12CC3CC(CC(O)(C3)C1)C2`, for which the Potency result is “inactive”.

Turning to `CCCCOc1ccc(-c2cncc(C(=O)NCc3cccnc3N3CCOCC3)c2)cc1Cl`, the Potency result is “inactive”.

For the molecule `C=CC(=O)N1CCN(C(=O)c2cc(-c3cc(Cl)ccc3Cl)c(Cl)cc2OC)CC1`, the Potency was 11.5 µM (active).

As to `CC[C@H]1OC(=O)[C@H](C)[C@@H](O[C@H]2C[C@@](C)(OC)[C@@H](O)[C@H](C)O2)[C@H](C)[C@@H](O[C@@H]2O[C@H](C)C[C@H](N(C)C)[C@H]2O)[C@](C)(O)C[C@@H](C)/C(=N/OCOCCOC)[C@H](C)[C@@H](O)[C@]1(C)O`, the Potency result is “inactive”.

As for `C[C@@H](O[C@H]1OCCN(Cc2n[nH]nc2CN(C)C)[C@H]1c1ccc(F)cc1)c1cc(C(F)(F)F)cc(C(F)(F)F)c1`, the Potency was 16.3 µM (active).

`Cc1cc(CN)cc(C)c1NC(=O)c1ccc(-c2cc(Cl)ccc2Cl)o1`: the Potency is 18.3 µM (active).

As for `CCCCc1nc(C)c(CC(=S)N(C)C)c(=O)n1Cc1ccc(-c2ccccc2-c2nn[nH]n2)cc1`, the Potency entry is “inactive”.

`CC1(C)SC2C(NC(=O)[C@H](C(=O)O)c3ccsc3)C(=O)N2C1C(=O)O` (stereo partly drawn): the Potency entry was “inactive”.

For `Cc1cc(C)c(-c2csc(NC(=O)c3ccccc3)n2)c(C)c1`, the Potency was 4.09 µM (active).

Regarding `COc1c(N2CC3CCCNC3C2)c(F)cc2c(=O)c(C(=O)O)cn(C3CC3)c12` (stereo not drawn), the Potency result is “inactive”.

Consider `COc1cc(N2CCN(C(C)=O)CC2)ccc1Nc1ncc(Cl)c(Nc2ccc(N3CCN(C(C)=O)CC3)cc2OC)n1`, for which the Potency was 8.17 µM (active) and 16.6 µM (active).

In the case of `CN(CC(=O)N(Cc1ccc(C2CCCCC2)cc1)c1ccc(C(=O)O)cc1)S(=O)(=O)c1c(F)c(F)c(F)c(F)c1F`, the Potency was 7.28 µM (active).

`CO[C@@H]1[C@@H](O[C@H]2O[C@@H](C)[C@H](O[C@@H]3C[C@](C)(O)[C@H](O)[C@@H](C)O3)[C@@H](N(C)C)[C@@H]2O)[C@@H](CC=O)C[C@@H](C)[C@@H](O[C@H]2CC[C@H](N(C)C)[C@H](C)O2)/C=C/C=C/C[C@@H](C)OC(=O)C[C@H]1O`: the Potency entry was “inactive”.

For the molecule `CC1OC2O[C@H]3[C@@H](OCC(O)[C@H]3O)OC(=O)C34CCC(C)(C)CC3C3=CCC5C6(C)CC(O)C(OC7OC(CO)C(O)C(O)C7O[C@@H]7OC[C@H](OC(=O)CC(C)(O)CC(=O)OC1C(OC1OCC(O)C(O)C1O)C2O)[C@@H](O)[C@H]7O)C(C)(CO)C6CCC5(C)C3(C)CC4` (stereo partly drawn), the Potency is 8.93 µM (active).

As to `COCCNCc1ccc(-c2cc3nccc(Oc4ccc(NC(=S)NC(=O)Cc5ccc(F)cc5)cc4F)c3s2)nc1`, the Potency is 2.9 µM (active).

`Cc1cc(CS(=O)(=O)c2ccccc2)cc(OCc2ccc(CN3CCC[C@@H]3CO)cc2)c1`: the Potency was 12.9 µM (active) and 16.6 µM (active).
